Source: PubChem BioAssay
Only a selection was taken, and hits are over-represented in it overall.
ST2 IL33 inh: inhibitors of human ST2 (IL1RL1) binding to IL-33. Q01638. AlphaLISA ST2-Fc/biotin-IL-33 interaction, 1 h. inhibition, % for hits at 17 µM. 78,000 compounds, 2.3% hits; in the data active means inhibition above about 30%
Target sequence (Q01638 whole entry, looked up): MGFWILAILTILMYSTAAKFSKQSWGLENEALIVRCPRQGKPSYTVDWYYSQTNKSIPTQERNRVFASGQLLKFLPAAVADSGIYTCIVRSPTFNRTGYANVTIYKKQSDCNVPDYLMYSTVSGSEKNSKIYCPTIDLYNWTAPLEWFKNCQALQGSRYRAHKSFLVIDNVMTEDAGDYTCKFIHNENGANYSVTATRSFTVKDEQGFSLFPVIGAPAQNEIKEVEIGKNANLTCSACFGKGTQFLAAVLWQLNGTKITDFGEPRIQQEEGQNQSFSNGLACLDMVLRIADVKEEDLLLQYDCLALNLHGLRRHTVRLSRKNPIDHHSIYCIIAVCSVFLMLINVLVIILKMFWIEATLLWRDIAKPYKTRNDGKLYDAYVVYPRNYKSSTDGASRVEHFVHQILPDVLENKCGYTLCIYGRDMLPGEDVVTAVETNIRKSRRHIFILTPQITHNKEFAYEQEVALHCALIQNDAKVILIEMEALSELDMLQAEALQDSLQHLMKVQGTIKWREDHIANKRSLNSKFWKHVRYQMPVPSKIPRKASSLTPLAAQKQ
Numbers without * were called inactive; i = inactive; ! = a repeat was not active.

SMILES	ST2 IL33 inh
O=C(O)c1ccc2c(c1)NC(=O)C(N1CCCCC1)S2 (configuration not stated)	i
CC(=O)Oc1ccc2c(=O)c(Oc3ccccc3)coc2c1	i
COc1ccc(-c2csc(/C(C#N)=C/c3ccc(Br)o3)n2)cc1	42.0%*
CS(=O)(=O)c1ccc(CN2C[C@H](O)C[C@H]2c2nc(-c3ccc(C(F)(F)F)cc3)no2)cc1	i
COC(=O)c1ccc(C(=O)Nc2sc3c(c2C#N)CCCCC3)cc1	i
COc1ccc2cc(-c3nc4ccccc4[nH]3)c(=Nc3ccc(C(N)=O)cc3)oc2c1	35.0%*
O=C(Nc1ccc(SC(F)F)cc1)C1=NCCN1	i
CCCC(=O)Nc1ccc(Nc2nc(C)cc(N(C)C)n2)cc1	i
COc1cccc(C2=NN(C(=O)c3ccccc3Br)C(O)(C(F)(F)F)C2)c1 (configuration not stated)	i
CCOc1ccc(S(=O)(=O)N2CCSC2c2ccccc2Cl)cc1 (configuration not stated)	i
O=C1NC(=O)/C(=C/c2ccc([N+](=O)[O-])cc2)S1	i
COc1ccc(CNc2oc(COc3ccc(Cl)cc3)nc2C#N)cc1	i
N#Cc1nc(COc2ccccc2Cl)oc1NCCCn1ccnc1	45.0%*
Cc1c(NC(=O)C(c2ccccc2)c2ccccc2)cccc1[N+](=O)[O-]	44.0%*
O=C(CCS(=O)(=O)c1cccc2nonc12)NCc1ccco1	i
COc1ccccc1OCc1nc(C#N)c(NCc2cccnc2)o1	i
Cc1c(NCc2cccnc2)cccc1C(=O)NCc1ccc2nonc2c1	i
Cc1sc2ncnc(Sc3nnnn3-c3ccccc3)c2c1C	44.0%*
COc1ccc(N(CC(=O)Nc2ccc(C)c(Cl)c2)S(C)(=O)=O)cc1	i
COc1ccc(NC(=O)N2CCN(c3ccc(OC)cc3)CC2)cc1	i
COc1ccc(CC(=O)N2CC[C@@H](CC(=O)O)[C@@H](CCN3CCN(c4ccccn4)CC3)C2)cc1	i
N#C/C(=C\c1cc(Cl)ccc1O)c1nc2ccccc2[nH]1	35.0%*
COc1ccccc1CNc1ccc2c(c1)ncn2C1CCCCC1	33.0%*
CCC(Nc1cccc(OC)c1)C(=O)NC1(CO)CCCC1 (configuration not stated)	i
Cn1cc(C=C2C(=O)OC3(CCCCC3)OC2=O)c2ccccc21	41.0%*
SMILES	ST2 IL33 inh
N#Cc1cc2c(=O)n3ccccc3nc2n(Cc2ccccc2)c1=N	i
Cc1ccc(-c2nc(S(=O)(=O)c3ccc(C)cc3)c(NCc3ccco3)o2)cc1	i
CCOc1ccc(N=CC=C2OC(C)(C)C(C)(C)O2)cc1	i
O=C(CNS(=O)(=O)c1cccs1)NC1CCCCCC1	i
O=C(C1CC1)N1CCc2cc(Br)cc(S(=O)(=O)NCCC3=CCCCC3)c21	i
O=C(O)c1cccc(NC(=O)c2cccc(C(=O)Nc3cccc(C(=O)O)c3)c2)c1	i
COc1ccc(Nc2nc(Nc3ccc(OC)cc3)c([N+](=O)[O-])cc2[N+](=O)[O-])cc1	i
COC(=O)Oc1ccc2c(=O)c(Oc3ccc(C)cc3)coc2c1	30.0%*
CC(C)c1nc(CN(C)Cc2coc3ccccc3c2=O)cs1	i
O=C1NC(=O)/C(=C\c2ccc(Cl)cc2Cl)S1	31.0%*
COc1cccc(NC(=O)c2cc3cc4ccc(OC)cc4nc3o2)c1	38.0%*
CCOc1cc(C(=O)Nc2cccc(NC(=O)c3ccccc3)c2)cc(OCC)c1OCC	i
CN(C)c1oc(-c2ccccc2)nc1S(=O)(=O)c1ccccc1	i
COc1ccc(C(=O)NC[C@H]2O[C@@H](CO)[C@@H](O)[C@H]2N2CCOCC2)cc1	i
CC(=O)c1[nH]c(C)c(C(=O)N2CC[C@@H](c3sccc3C)[C@H](O)C2)c1C	i
Oc1c(Br)cc(Br)cc1C=Nc1ccccc1F	i
CCN(CCN(C)C)Cc1ccc(Cl)c(Cl)c1	i
CCN(CC)C(=O)Cn1c(-c2ccccc2F)nc2ccccc2c1=O	i
O=[N+]([O-])c1ccc(OCCO)c(OCCO)c1	i
O=C(O)c1ccc2ccccc2n1	i
COc1ccccc1N1CCN([C@H]2[C@@H]3OC[C@@H](O3)[C@@H](NCc3ccc(-c4ccccc4)cc3)[C@@H]2O)CC1	i
COc1ccc(CC(=O)Nc2cccc(F)c2C)cc1	i
Nc1ccc2nn(-c3ccc([N+](=O)[O-])cc3)nc2c1	i
Cc1cccc(N2C(=O)c3cc4ccccc4cc3C2=O)c1	i
CC1CN(S(=O)(=O)c2ccc(C(=O)Nc3ccc4sccc4c3)cc2)CC(C)O1 (configuration not stated)	i
SMILES	ST2 IL33 inh
Cc1nc(SCCNC(=O)c2nc[nH]c2C)n[nH]1	i
CN(C)c1ccc(CN2CCc3ccccc3C2)cc1	31.0%*
Cc1cccc(C(=O)Nc2ccccc2-c2nc3ccccc3[nH]2)c1	i
Cc1ccc(NC(=O)c2coc(=O)c3ccccc23)c(Br)c1	i
Cc1c(NC(=O)C2CC2)cccc1[N+](=O)[O-]	i
COc1ccc(-c2cc(C(=O)Nc3sc4c(c3C#N)CCCC4)no2)cc1OC	i
Nc1nc2ccc(Oc3ccc4nc(N)sc4c3)cc2s1	i
Cc1cc(Nc2ccccc2)nc(Nc2ccc(NC(=O)c3ccc(F)cc3)cc2)n1	i
Cc1ccc(NS(=O)(=O)C[C@@]23CC[C@H](CC2=O)C3(C)C)cc1	i
Cc1ccc2nc(CN(C)Cc3ccc(S(C)(=O)=O)cc3)[nH]c2c1	i
O=C(c1noc2c1CCc1ccccc1-2)N1CCCC1	i
CC1=NN(c2ccc(F)cc2)C(=O)/C1=C/c1ccc(N(C)C)cc1	i
COC(=O)c1c(C)n(CCc2ccccc2)c2c1cc(O)c1ccccc12	i
Cc1ccc(-c2csc(/C(C#N)=C/c3ccc(Br)o3)n2)c(C)c1	60.0%*
C=C(C)Cn1c(CCCNC(=O)c2cccs2)nc2ccccc21	i
O=C(CCCc1ccc(F)cc1)NC1CCCN(C2Cc3ccccc3C2)C1 (configuration not stated)	i
Cc1ccc(-n2cccc2)cc1[N+](=O)[O-]	31.0%*
CCOC(=O)c1sc(=Nc2ccccc2)n(Cc2ccccc2)c1C	i
Cc1cc(N2CCN(C)CC2)nc(N2CCN(S(=O)(=O)c3ccccc3)CC2)n1	i
COc1cncc(-c2ccc(F)cc2Cl)c1	i
Cc1c(CN2CCCC(N3CCCC3=O)C2)[nH]c2ccc(F)cc12 (configuration not stated)	i
